Source: PubChem BioAssay (NCATS)
“And” between values parts separate entries of the source, which are not always exact repeats. Equal entries are not always repeated. Inconclusive results are not listed. The source made the active and inactive calls. Unless noted, calls follow the shape of the dose curve; as a rule, active = well fitted curve in the direction sought with a large enough effect; inconclusive = small, poorly fitted or top-dose-only effect, or another doubt; inactive = no such curve, though single readings can be large; an effect the other way counts as inactive or inconclusive.

Assays:
[1] = Cell Viability - N2a (AID 540); settings: N2a mouse neuroblastoma cell viability; activity change, negative = cytotoxicity: at 92.2 µM (top of the series);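 also: plate controls were DMSO alone for no effect and tamoxifen control for full effect; nearly all actives have a fitted effect of over 45% in size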
How it was run: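 Mouse neuroblastoma N2a cells, 1500/well, exposed to compounds 40 h at 37 °C in complete medium. Viability measured as cellular ATP by CellTiter-Glo luminescence; AC50 from Hill fits of concentration-response.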

[2] = Cell Viability - H-4-II-E (AID 543); also: % is scaled to controls: 0 for no effect and ±100 for the full control effect; nearly all actives have a fitted effect of over 35% in size
How it was run: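 Rat hepatoma H-4-II-E cells, 1500 per well, treated 40 h at 37 °C in complete medium. Cellular ATP read by CellTiter-Glo luminescence; AC50 from Hill fits of concentration-response.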

[3] = Cellular Toxicity (caspase-3) Mesangial (AID 660);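 also: combined caspase 3 and 7 activity read by Caspase-Glo luminescence; cells exposed to compound for 16 h before the caspase read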
How it was run: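 Human renal glomerular mesangial cells, 1000/well, 5 h at 37 C before 16 h compound treatment. Caspase-Glo 3/7 luminescence after 20 min; normalized to DMSO and 100 uM tamoxifen, AC50 from Hill fit.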

[4] = Cellular Toxicity (caspase-3) NIH 3T3 (AID 666);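 also: caspase signal read after 16 h compound exposure; 0% = DMSO basal and 100% = 100 µM tamoxifen stimulation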
How it was run: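 Mouse NIH 3T3 fibroblasts (1000/well) treated 16 h at 37 C; caspase-3/7 activity measured by Caspase-Glo 3/7 luminescence after 20 min. Normalized to DMSO and 100 uM tamoxifen; AC50 from Hill fits.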

[5] = Cell Viability - LYMP2-004 (AID 966);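 also: plate controls were DMSO only for no effect and tetraoctylammonium bromide control for full effect; nearly all actives have a fitted effect of over 65% in size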
How it was run: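 Lymphoblastoid LYMP2-004 cells, 2500 per well, were preincubated for 5 hr and then treated with compound for 24 h at 37 C in complete medium. Viability was read as cellular ATP by CellTiter-Glo luminescence, and AC50 values were taken from Hill fits to concentration-response data.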

[6] = Cell Viability - LYMP2-021 (AID 974);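 also: compound exposure lasts 24 hours at 37 °C; nearly all actives have a fitted effect of over 55% in size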; also: potency is read from the fitted curve at half-maximal effect; as to activity change, negative = cytotoxicity: % is scaled to controls: 0 for no effect and ±100 for the full control effect
How it was run: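 Human lymphoblastoid LYMP2-021 cells, 2500/well in complete medium, treated 24 hours at 37 C. Intracellular ATP by CellTiter-Glo luminescence (30 min, RT); AC50 from Hill fits of concentration-response.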

[7] = Cell Viability - LYMP2-012 (AID 982);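 also: cellular ATP by luciferase luminescence where a drop means cytotoxicity; cells exposed to compound for one day before reading; 0% = DMSO only and full loss = 92 µM tetraoctylammonium bromide; nearly all actives have a fitted effect of over 55% in size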
[8] = Cell Viability - LYMP1-002 - Assay at 40 hr (AID 994);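 also: 0% = DMSO only and full inhibition = 92 µM tetraoctylammonium bromide; nearly all actives have a fitted effect of over 60% in size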
How it was run: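 LYMP1-002 human lymphoblastoid cells (2500/well, complete medium) were treated with compounds for 40 hr at 37 C. Intracellular ATP was measured by CellTiter-Glo luminescence, and AC50 values came from Hill-equation fits of concentration-response data; tetraoctylammonium bromide was the positive control.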

[9] = biological target: Vitamin D3 receptor (Homo sapiens) (UniProt P11473); test: qHTS assay for small molecule antagonists of vitamin D receptor signaling (AID 588541; calls by dose curve;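 also: receptor activated by calcitriol during compound treatment; % is scaled to controls: 0 for no effect and ±100 for the full control effect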)
How it was run: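 VDR-UAS-bla HEK293T cells in 2% charcoal-stripped FBS were stimulated with 1-alpha,25-dihydroxyvitamin D3 (3 nM final) plus compound for 16 h at 37 C. The beta-lactamase CCF4 readout was normalized to 50 nM agonist and DMSO, and Hill fits gave IC50.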

[10] = biological target: Vitamin D3 receptor (Homo sapiens) (UniProt P11473); test: qHTS assay for small molecule agonists of vitamin D receptor signaling (AID 588543; calls by dose curve;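 also: 0% = DMSO basal and 100% = reference agonist control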)
How it was run: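 VDR-UAS-bla HEK293T cells, 2000/well, 2% charcoal-stripped FBS; compound titration 16 h at 37 C; CCF4 beta-lactamase ratio read. Normalized to 50 nM 1-alpha,25-dihydroxyvitamin D3 (100%) and DMSO; Hill fit gives EC50, efficacy.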

[11] = biological target: Thyroid hormone receptor beta (Homo sapiens) (UniProt P10828); test: qHTS assay for small molecule agonists of thyroid hormone receptor beta signaling (AID 588545; calls by dose curve)
How it was run: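 Agonist-mode beta-lactamase reporter assay, HEK 293 cells, 2% charcoal/dextran FBS; cells plated 4 hrs, compound 18 hrs at 37 C, CCF4 2 hrs RT. Normalized to 10 nM T3 (100%) and DMSO (0%); Hill fit gives EC50, efficacy.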

[12] = qHTS assay for small molecule antagonists of retinoid X receptor alpha signaling (AID 588546; active = well fitted inhibition curve with a large enough effect in the signal ratio, with a control signal flat, not every such curve was filed as active; the % refers to the signal ratio;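 also: cells stimulated with 9-cis-retinoic acid as agonist; % is scaled to controls: 0 for no effect and ±100 for the full control effect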); settings: HEK293T RXRa-UAS-bla, beta-lactamase ratio, antagonist mode; measured here: W530 green channel, cytotoxicity proxy
How it was run: (§1)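 Beta-lactamase reporter inhibition, read as CCF4 fluorescence ratio (ex 405, em 460/530 nm) after 2 h at RT. HEK293T UAS-bla cells, 2500/well, were stimulated with 9-cis-RA at 500 or 100 nM final alongside test compound for 18 h at 37 C.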

[13] = biological target: Retinoic acid receptor RXR-alpha (Homo sapiens) (UniProt P19793); test: as above; settings: HEK293T RXRa-UAS-bla, beta-lactamase ratio, antagonist mode
How it was run: as §1

[14] = biological target: Tumor necrosis factor (Homo sapiens) (UniProt P01375); test: qHTS assay to identify small molecules that stimulate Tumor Necrosis Factor-alpha (TNF-alpha) secretion (AID 651757; active = well fitted curve in the direction sought with a large enough effect in the signal ratio; the % refers to the signal ratio; also: 0% is about no effect)
How it was run: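 THP-1 cells (3000/well) exposed to compounds 17 hrs at 37 C. Secreted TNF-alpha detected by HTRF with cryptate- and XL665-labeled anti-TNF-alpha antibodies after 3 hr at room temperature.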

[15] = biological target: Nuclear receptor ROR-gamma (Homo sapiens) (UniProt P51449); test: qHTS assay for small molecule antagonists of the retinoid-related orphan receptor gamma (ROR-gamma) signaling pathway (AID 651802);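 also: luciferase reporter luminescence driven by ROR response element; % is scaled to controls: 0 for no effect and ±100 for the full control effect; nearly all actives have a fitted effect of over 60% in size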
How it was run: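 CHO cells with TET-inducible ROR-gamma and RORE-luciferase reporter, dosed then doxycycline-induced. After 16 h at 37C, One-Glo luminescence read; decreased signal indicates antagonism.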

[16] = qHTS assay for small molecule agonists of the antioxidant response element (ARE) signaling pathway measured by Nrf2-dependant transcriptional activity (AID 720636; active = well fitted curve in the direction sought with a large enough effect in the repeat runs; an effect the other way counts as inactive or inconclusive;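 also: HepG2 cells with an ARE-driven luciferase reporter; % of control where 0% means no effect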)
How it was run: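 ONE-Glo luminescence, read 30 min after reagent addition at room temperature, reflected ARE reporter activity in HepG2 cells that had been incubated with compound for 16 hr at 37 C in 1% dialyzed FBS.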

[17] = qHTS assay for small molecule antagonists of the retinoid-related orphan receptor gamma (ROR-gamma) signaling pathway - cell viability counter screen (AID 720652; active = well fitted curve in the direction sought with a large enough effect in the repeat runs; an effect the other way counts as inactive or inconclusive;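 also: compound exposure lasted 16 hr before ATP read; % is scaled to controls: 0 for no effect and ±100 for the full control effect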)
How it was run: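 CHO cells carrying TET-inducible ROR and RORE-luciferase reporter, plated 5 hr, then dosed with compound plus doxycycline. After 16 hr at 37 C, viability read as intracellular ATP by CellTiter-Glo luminescence.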

[18] = qHTS assay for small molecule activators of the human pregnane X receptor (PXR) signaling pathway (AID 720659; call rule not given here; also: 0% is about no effect)
[19] = biological target: Cytochrome P450 3A4 (Homo sapiens) (UniProt P08684); test: qHTS Assay for Inhibitors and Substrates of Cytochrome P450 3A4 (AID 884); also: % is scaled to controls: 0 for no effect and ±100 for the full control effect; nearly all actives have a fitted effect of over 50% in size
How it was run: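 20 nM human CYP3A4 with 25 uM Luciferin-PPXE (at KM) in 200 mM KPO4, preincubated 10 min with compound; NADPH regeneration started a 60 min RT reaction. Luciferin detected by luminescence, normalized to 57 uM ketoconazole as full inhibition.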

[20] = MultiTox-Fluor Cytotoxicity Assay - LYMP1-002 - Dead Cells (AID 960);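 also: 0% = DMSO and 100% = tetraoctylammonium bromide; nearly all actives have a fitted effect of over 60% in size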
How it was run: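 Human lymphoblastoid LYMP1-002 cells, 2500/well, treated 16 h at 37 C; dead-cell protease cleavage of bis-AAF-R110 read by fluorescence (485/520); normalized to DMSO and 15 uM tetraoctylammonium bromide; AC50 from Hill fit.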

Sequence of Vitamin D3 receptor (Homo sapiens) (P11473 whole entry, looked up): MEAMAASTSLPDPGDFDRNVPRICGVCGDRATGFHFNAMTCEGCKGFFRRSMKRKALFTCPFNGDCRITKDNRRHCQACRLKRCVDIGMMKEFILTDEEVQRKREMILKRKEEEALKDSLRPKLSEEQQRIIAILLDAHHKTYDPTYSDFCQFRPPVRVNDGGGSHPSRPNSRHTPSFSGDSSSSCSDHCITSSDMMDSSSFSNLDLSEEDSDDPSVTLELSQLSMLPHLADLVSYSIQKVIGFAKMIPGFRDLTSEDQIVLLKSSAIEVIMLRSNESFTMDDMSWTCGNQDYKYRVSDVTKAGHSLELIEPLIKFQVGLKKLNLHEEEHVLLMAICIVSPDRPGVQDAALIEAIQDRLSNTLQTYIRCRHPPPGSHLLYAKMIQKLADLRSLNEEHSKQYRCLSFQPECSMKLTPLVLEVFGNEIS
Sequence of Tumor necrosis factor (Homo sapiens) (P01375 whole entry, looked up): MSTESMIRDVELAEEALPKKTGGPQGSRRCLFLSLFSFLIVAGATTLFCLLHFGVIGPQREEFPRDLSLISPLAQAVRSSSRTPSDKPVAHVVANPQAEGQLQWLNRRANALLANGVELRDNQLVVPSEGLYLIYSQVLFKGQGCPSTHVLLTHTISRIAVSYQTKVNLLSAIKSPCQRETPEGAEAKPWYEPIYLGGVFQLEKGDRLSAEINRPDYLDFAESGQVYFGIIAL
Sequence of Nuclear receptor ROR-gamma (Homo sapiens) (P51449 whole entry, looked up): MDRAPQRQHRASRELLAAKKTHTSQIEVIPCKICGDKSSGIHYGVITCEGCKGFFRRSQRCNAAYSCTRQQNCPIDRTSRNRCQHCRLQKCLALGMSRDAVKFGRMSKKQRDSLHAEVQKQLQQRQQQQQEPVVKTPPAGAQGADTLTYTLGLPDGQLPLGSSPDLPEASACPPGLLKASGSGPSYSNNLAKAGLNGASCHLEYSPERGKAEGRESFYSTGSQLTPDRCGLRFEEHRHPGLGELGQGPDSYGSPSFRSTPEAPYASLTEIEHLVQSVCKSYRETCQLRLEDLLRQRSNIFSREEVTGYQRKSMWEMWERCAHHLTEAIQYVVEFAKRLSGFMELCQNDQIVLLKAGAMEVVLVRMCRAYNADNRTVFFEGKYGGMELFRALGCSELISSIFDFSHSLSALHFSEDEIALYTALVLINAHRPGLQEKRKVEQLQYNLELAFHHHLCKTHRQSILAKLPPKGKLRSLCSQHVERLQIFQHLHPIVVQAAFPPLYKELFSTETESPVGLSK
Sequence of Thyroid hormone receptor beta (Homo sapiens) (P10828 whole entry, looked up): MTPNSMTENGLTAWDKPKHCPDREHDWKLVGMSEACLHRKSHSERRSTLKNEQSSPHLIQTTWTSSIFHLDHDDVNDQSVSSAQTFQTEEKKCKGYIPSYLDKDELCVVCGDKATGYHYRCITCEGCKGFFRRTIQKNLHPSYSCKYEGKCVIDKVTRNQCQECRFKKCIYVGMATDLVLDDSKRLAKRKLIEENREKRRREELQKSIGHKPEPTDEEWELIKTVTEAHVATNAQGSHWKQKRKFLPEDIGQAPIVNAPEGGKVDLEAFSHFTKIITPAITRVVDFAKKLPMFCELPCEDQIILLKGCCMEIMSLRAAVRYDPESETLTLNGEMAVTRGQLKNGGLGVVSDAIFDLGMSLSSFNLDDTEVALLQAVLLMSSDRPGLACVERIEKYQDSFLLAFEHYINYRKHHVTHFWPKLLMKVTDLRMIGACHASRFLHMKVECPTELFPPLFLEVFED
Sequence of Cytochrome P450 3A4 (Homo sapiens) (P08684 whole entry, looked up): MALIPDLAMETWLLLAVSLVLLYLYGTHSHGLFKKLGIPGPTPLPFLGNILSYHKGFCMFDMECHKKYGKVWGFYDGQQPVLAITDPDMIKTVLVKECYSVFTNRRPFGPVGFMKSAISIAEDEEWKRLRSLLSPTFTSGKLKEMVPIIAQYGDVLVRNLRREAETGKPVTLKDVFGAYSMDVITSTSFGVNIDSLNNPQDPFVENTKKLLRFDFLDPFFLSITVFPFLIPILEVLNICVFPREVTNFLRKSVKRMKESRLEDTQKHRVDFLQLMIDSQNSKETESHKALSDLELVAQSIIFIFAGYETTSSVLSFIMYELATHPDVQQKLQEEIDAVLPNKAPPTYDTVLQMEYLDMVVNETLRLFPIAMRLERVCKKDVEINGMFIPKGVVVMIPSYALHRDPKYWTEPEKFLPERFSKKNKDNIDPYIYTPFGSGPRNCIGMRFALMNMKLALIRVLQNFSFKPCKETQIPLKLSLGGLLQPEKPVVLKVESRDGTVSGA
Sequence of Retinoic acid receptor RXR-alpha (Homo sapiens) (P19793 whole entry, looked up): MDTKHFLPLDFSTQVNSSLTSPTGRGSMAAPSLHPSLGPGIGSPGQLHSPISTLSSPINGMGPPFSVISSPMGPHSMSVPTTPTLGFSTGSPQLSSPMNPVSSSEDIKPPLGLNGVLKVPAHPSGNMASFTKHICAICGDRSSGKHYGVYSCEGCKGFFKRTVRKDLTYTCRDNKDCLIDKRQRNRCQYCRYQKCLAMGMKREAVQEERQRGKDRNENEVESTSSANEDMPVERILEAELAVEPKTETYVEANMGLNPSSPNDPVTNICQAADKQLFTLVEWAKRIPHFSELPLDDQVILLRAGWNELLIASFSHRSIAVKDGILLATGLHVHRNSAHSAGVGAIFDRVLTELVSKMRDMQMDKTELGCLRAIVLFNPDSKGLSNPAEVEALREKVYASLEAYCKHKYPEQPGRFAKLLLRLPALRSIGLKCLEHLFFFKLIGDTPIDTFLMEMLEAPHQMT

CCCCCOC(=O)c1ccccc1C(=O)OCCCCC
inactive: Potency [1] | Potency [2] | outcome [3] | Potency [4] | Potency [5] | Potency [6] | Potency [7] | Potency [8] | outcome [9] | outcome [10] | Potency [11] | max response [13] -6.11% | outcome [14] | Potency [15] | Potency [16] | Potency [17] | outcome [18]
-5.52%: max response [12]

ClCc1ccccc1
inactive: Potency [1] | Potency [2] | outcome [3] | Potency [4] | Potency [19] | Potency [20] | Potency [5] | Potency [7] | Potency [8] | outcome [9] | outcome [10] | Potency [11] | max response [13] 6.84% | outcome [14] | Potency [15] | Potency [16] | Potency [17] | outcome [18]
-2.86%: max response [12]

OCCBr
8.33%: max response [12]
inactive: Potency [1] | Potency [2] | outcome [3] | Potency [4] | Potency [19] | Potency [20] | Potency [5] | Potency [6] | Potency [7] | Potency [8] | outcome [9] | outcome [10] | Potency [11] | max response [13] 2.44% | outcome [14] | Potency [15] | Potency [16] | Potency [17] | outcome [18]

O=[N+]([O-])c1ccccc1-c1ccccc1
-2.63%: max response [12]
inactive: Potency [1] | Potency [2] | outcome [3] | Potency [19] | Potency [20] | Potency [6] | Potency [7] | Potency [8] | Potency [11] | max response [13] 0.902% | outcome [14] | Potency [15] | Potency [16] | Potency [17] | outcome [18]

COc1ccc(C=O)cc1
inactive: Potency [1] | Potency [2] | outcome [3] | Potency [4] | Potency [19] | Potency [20] | Potency [5] | Potency [6] | Potency [7] | Potency [8] | outcome [9] | outcome [10] | max response [13] 14.5% | outcome [14] | Potency [15] | Potency [16] | Potency [17] | outcome [18]
3.67%: max response [12]

O=[N+]([O-])c1ccc(Cl)cc1
inactive: Potency [1] | Potency [2] | outcome [3] | Potency [4] | Potency [19] | Potency [20] | Potency [5] | Potency [7] | Potency [8] | outcome [9] | outcome [10] | Potency [11] | max response [13] 5.21% and -2.59% | outcome [14] | Potency [15] | Potency [16] | Potency [17] | outcome [18]
-1.92% and -4.79%: max response [12]

CCSC(=O)N1CCCCCC1
-11.6% and -2.5%: max response [12]
inactive: Potency [1] | Potency [2] | outcome [3] | Potency [4] | Potency [19] | Potency [20] | Potency [5] | Potency [6] | Potency [7] | Potency [8] | outcome [9] | outcome [10] | Potency [11] | max response [13] -8.27% and -1.48% | outcome [14] | Potency [15] | Potency [16] | Potency [17] | outcome [18]

O=[N+]([O-])c1cccc(O)c1
-2.66%: max response [12]
inactive: Potency [2] | outcome [3] | Potency [4] | Potency [19] | Potency [20] | Potency [5] | Potency [6] | Potency [7] | Potency [8] | outcome [9] | outcome [10] | Potency [11] | max response [13] -5.97% | outcome [14] | Potency [15] | Potency [16] | Potency [17] | outcome [18]

S=C1NCCN1
inactive: Potency [1] | Potency [2] | outcome [3] | Potency [4] | Potency [19] | Potency [20] | Potency [5] | Potency [6] | Potency [7] | Potency [8] | outcome [9] | outcome [10] | Potency [11] | max response [13] -12.1% and 9.5% | outcome [14] | Potency [16] | Potency [17] | outcome [18]
-7.1% and 12.2%: max response [12]

OCCOCCO
inactive: Potency [1] | Potency [2] | outcome [3] | Potency [4] | Potency [19] | Potency [20] | Potency [5] | Potency [6] | Potency [7] | Potency [8] | outcome [9] | outcome [10] | Potency [11] | max response [13] 1.12% | outcome [14] | Potency [15] | Potency [16] | Potency [17] | outcome [18]
2.28%: max response [12]

CN(C)C(=O)Cl
3.53%: max response [12]
inactive: Potency [1] | Potency [2] | outcome [3] | Potency [19] | Potency [5] | Potency [6] | Potency [7] | Potency [8] | outcome [9] | outcome [10] | max response [13] 8.18% | outcome [14] | Potency [15] | Potency [16] | Potency [17] | outcome [18]

Cc1ccc(N)c(N)c1
inactive: Potency [2] | outcome [3] | Potency [4] | Potency [20] | outcome [9] | outcome [10] | Potency [11] | max response [13] -10.9% | Potency [15]
1.53%: max response [12]
active: Potency [6] 31.6 µM

CC(C)(OOC(C)(C)c1ccccc1)c1ccccc1
-11%: max response [12]
inactive: Potency [1] | Potency [2] | outcome [3] | Potency [4] | Potency [19] | Potency [20] | Potency [5] | Potency [6] | Potency [7] | Potency [8] | outcome [9] | outcome [10] | Potency [11] | max response [13] 4.95% | outcome [14] | Potency [15] | Potency [16] | Potency [17]

CCCBr
inactive: Potency [1] | Potency [2] | outcome [3] | Potency [4] | Potency [19] | Potency [20] | Potency [5] | Potency [6] | Potency [7] | Potency [8] | outcome [9] | outcome [10] | Potency [11] | max response [13] 1.56% | outcome [14] | Potency [15] | Potency [16] | Potency [17] | outcome [18]
-1.75%: max response [12]

O=S(=O)(Cl)c1ccccc1
25.3% and -4.13%: max response [12]
inactive: Potency [1] | Potency [2] | outcome [3] | Potency [4] | Potency [19] | Potency [20] | Potency [5] | Potency [6] | Potency [7] | Potency [8] | outcome [9] | outcome [10] | Potency [11] | max response [13] -0.573% and -10.4% | outcome [14] | Potency [16] | Potency [17] | outcome [18]
